Measurements as given in the supplement of paper PMC11417369.
± gives the standard deviation of the averaged measurements. Whole data set: some 25,000 sequences, median “ln(normalized median fluorescence intensity)” near 10, cut for the highest 2% near 12. The list comes from a sample in which the highest values are over-represented; it also holds similar and randomly drawn sequences.

These sequences were tested on PfAP2-G AP2 domain (GST-tagged) (assay: gcPBM binding intensity (ln(normalized median fluorescence intensity)); higher = stronger DNA binding).
Outline: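 GST-tagged P. falciparum DNA-binding domains produced in E. coli were incubated for 1 h on an Agilent 4 × 180k array of primer-extended double-stranded 36-bp intergenic genomic probes with negative controls. Binding intensity is the highest Masliner-normalised natural-log median intensity across replicate spots of either probe orientation, with bound protein detected by Alexa488 anti-GST antibody at 488 nm.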

Sequence | gcPBM binding intensity (ln)
AACCACATGGTGTAATGTACATTACCTTAACAATAA [XGTACX_site3055] | 10.7 ± 0.42
TATAATATGTTTGATGGTACACGTAAACACCTTGCA [XGTACX_site1643] | 11.1 ± 0.68
CCCACGTATATTTTGTGTACATAAATAAATAAATAA [XGTACX_site4046] | 11.6 ± 0.86
TTTCAAACAAAAAGACGTACACTGAAGTTATCCGTC [XGTACX_site8824] | 11.8 ± 1
GTTTGGTGGTGTTTTGGTACGTACGGGGGTGTATGT [XGTACX_site1211] | 11.7 ± 0.85
ATAAAATATAAAAAAAGTACAAAAAAAAAAAAAAAA [XGTACX_site6657] | 11.2 ± 1.1
TATAAGCTAAGTTGTTGTACAAAAAGGAAAAGTATA [XGTACX_site3741] | 11.1 ± 0.59
AAAGAAGGGAAACACACACACACACCCACAAAAAAA [CACACA_site3766] | 10.3 ± 0.33
GTTTTAAAACAAATATGTACACATAATATAGGAAAG [XGTACX_site1803] | 11.7 ± 0.82
GCATTCATTTTTAATACACACAAAAAAAAAATAAAA [CACACA_site2408] | 10.2 ± 0.42
ATTTTCTTATATATATTTTGTATATATTTTGTACAT [CACACA_negctrl_site1496] | 10.5 ± 0.39
TTCTAAAATTATATAGTGCAATTATATTAATTTTTC | 9.785 ± 0.078
TTTTTTGAAAATAAAAGTACAAATTTTATATTTAAA [XGTACX_site2758] | 11 ± 0.88
GTGTAGGCAAAAAGTTGTACGCCTAAAATCTATATA [XGTACX_site8912] | 11.7 ± 1.1
AATAAAAAAAATAGCATACACACATATATACATATA [CACACA_site659] | 9.75 ± 0.028
TTTATTTTGTAGTGTACACATATATATATATATATA [CACACA_site5843] | 11.7 ± 0.96
AAATATTTTGCATACACATGCAAATATTTTTTACAT [TGCATGCA_site554] | 9.8 ± 0.11
AATGGTTCAACGTAGTGTACGTAATAAATAATAAAT [XGTACX_site8668] | 11.8 ± 0.95
TTTTTTTTTTTTATTTGTACACATTTTCATATTTTT [XGTACX_site4406] | 11.3 ± 0.98
AATTAGATGGATAAATGTACATAATGTGAATATATT [XGTACX_site86] | 11 ± 0.4
TATATATTCATGTGTACACACAAAAAAAAATAAAGT [CACACA_site2207] | 11.7 ± 0.9
AGTTTATATTATTAAAGTACATATATATATTCTTAA [XGTACX_site3164] | 11.1 ± 0.76

Sequence | gcPBM binding intensity (ln)
TATATATATATATATAGTACGCACACATAGTTGCAA [XGTACX_site5875] | 11.1 ± 0.67
TACATAAATACATACACACACATATAACCAATGTAG [CACACA_site5243] | 10.3 ± 0.11
AGGAAAAAAAAAATGACACACATATTTGAATTAAAA [CACACA_site1352] | 9.965 ± 0.007
ATATATATATAATGTGTACACACATATGTATTTATA [CACACA_site8170] | 11.7 ± 0.67
TAAAAATATTTTCATTGTACATATATATAAATATAT [XGTACX_site1123] | 10.9 ± 0.61
TTTTTTTTTTTTTTATGTACATATATATATTTTATT [XGTACX_site6915] | 11.2 ± 0.98
AACACCAAACAAAGGTGTACATATAGGAAAAAATCT [XGTACX_site1006] | 11.3 ± 0.81
ATATATATAAATATATGTACTAATATATACATATAT [XGTACX_site2289] | 11 ± 0.69
TATATTTATTCCTGTTGTACTTTATATTATTTTTTT [XGTACX_site1415] | 11.3 ± 0.6
ATATGACGTAGTGGTGTACACACATGGTACCTTTAT [CACACA_site8436] | 11.9 ± 1.1
ATTAAAAAAATATACGCACACAAAATGTAATAACAA [CACACA_site2439] | 10.4 ± 0.21
GTTATAAAATATGGCACACAAAATGTAAGTAAATGA [CACACA_site1458] | 10.5 ± 0.2
AACTGTAATTTTATACGTACATAAATAATATTATAT [XGTACX_site4277] | 11.7 ± 0.93
AATACAGATAATACAACACACAAGTAATATAAACCT [CACACA_site5900] | 9.975 ± 0.021
TTAAAAAAAAAAAGGTGTACTATAATTTAATATCAC [XGTACX_site6316] | 11.6 ± 1.1
TCTTTGTACTTTCACATGTACACCCAAATGGAAATT [CACACA_negctrl_site1442] | 11.8 ± 0.87
ATACATATATAATTATGTACGTATATTTTATATAAC [XGTACX_site4292] | 11.6 ± 0.91
AAAAAAAAAAAAACAAGTACAAAGGATAGAAAAAAA [XGTACX_site4133] | 11.2 ± 0.71
ATAAATATCATATATATACACACGTAATACATAATA [CACACA_site4001] | 9.935 ± 0.092
AAACATGATTATTATAGTACAATTATAATTATTATA [XGTACX_site2590] | 10.8 ± 0.59
ATGTGATAGAAGTACACACACATATGTATTTATAAT [CACACA_site5075] | 11.7 ± 1.1
AATGTGTACGCACGCACACACAAAAAAATATATATA [CACACA_site2913] | 11.6 ± 1.2
